Data as given in PubChem BioAssay (Tox21).
Inconclusive results are not listed. Calls of active or inactive are those of the source. Unless noted, calls follow the shape of the full dose curve.

What was measured:
[1] = molecular target: Gonadotropin-releasing hormone receptor (Homo sapiens) (UniProt P30968); experiment: Human gonadotropin-releasing hormone receptor (GnRHR) small molecule agonists, calcium flux assay in GnRHR-HEK293 cells (AID 1920063); also: nearly all actives have a fitted effect of over 35% in size
How it was run: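 Stable human GnRHR HEK293 line. 18 h plating, then calcium dye for 1 h at 37 C. Agonist-mode compound addition from DMSO stocks; fluorescence monitored 3 min.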

[2] = molecular target: KiSS-1 receptor (Homo sapiens) (UniProt Q969F8); experiment: Human kisspeptin (KISS1R) small molecule agonists, calcium flux assay in KISS1R-HEK293 cells (AID 1920064; active = well fitted activation curve with a large enough effect in the repeat runs)
How it was run: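 After overnight (18 h) culture at 37 C/5% CO2, human KISS1R-HEK293 cells received calcium dye for 1 h, then test compound; emission at 540 nm (excitation 480 nm) was tracked for 3 min.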

[3] = G protein-coupled receptor (GPCR) small molecule agonists, calcium flux assay: HEK293 wild type cell line counter screen (AID 1920065)
How it was run: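 Following 18 h incubation at 37 C/5% CO2, plates got calcium dye for 1 h; compounds, ATP or DMSO were then pinned in and fluorescence followed kinetically (480/540 nm).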

[4] = p53 small molecule agonists, cell-based qHTS assay with human liver microsomes (AID 1963577);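 also: p53 response element beta-lactamase reporter cells with liver microsomes plus NADPH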
How it was run: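 p53RE-bla cells; 5 h settle, 37 C/5% CO2; cpd + HLM 0.5 mg/mL + NADPH 0.5 mg/mL (final); 16 h 37 C; LiveBLAzer 2 h RT dark; fluorescence readout.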

[5] = p53 small molecule agonists, cell-based qHTS assay with rat liver microsomes (AID 1963578)
How it was run: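 Rat liver microsome activation: microsomes 0.5 mg/mL, NADPH 0.5 mg/mL final; p53RE-bla cells, 16 h 37 C; LiveBLAzer readout, 2 h RT dark.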

[6] = p53 small molecule agonists, cell-based qHTS assay with human liver microsomes: qHTS cell viability counter screen (AID 1963579); also: nearly all actives have a fitted effect of over 45% in size
How it was run: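 Luminescent CellTiter-Glo read-out, 30 min at room temperature, gauged cytotoxicity in p53RE-bla cells exposed 16 h at 37 C to DMSO-dissolved compounds with metabolic activation by human liver microsomes and NADPH, each 0.5 mg/mL final.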

[7] = p53 small molecule agonists, cell-based qHTS assay with rat liver microsomes: qHTS cell viability counter screen (AID 1963580); also: nearly all actives have a fitted effect of over 45% in size
How it was run: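 Rat liver microsome (0.5 mg/mL final) and NADPH (0.5 mg/mL final) co-incubation with compounds for 16 h at 37 C on HCT-116 p53RE-bla cells; cytotoxicity taken from intracellular ATP luminescence.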

[8] = p53 small molecule agonists, cell-based qHTS assay: qHTS cell viability counter screen (AID 1963581); also: nearly all actives have a fitted effect of over 45% in size
How it was run: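 qHTS counter screen: 16 h compound exposure at 37 C of p53RE-bla HCT-116 cells (4,000 per well, seeded 5 h prior), cell viability by ATP luminescence.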

[9] = molecular target: 5-hydroxytryptamine receptor 2A (Homo sapiens) (UniProt P28223); experiment: 5-hydroxytryptamine receptor 2A (HTR2A) small molecule antagonists, cell-based qHTS assay (AID 1963586); also: nearly all actives have a fitted effect of over 45% in size
How it was run: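 CHO cells stably expressing human HTR2A were plated for 18 h at 37 C, then loaded with calcium dye for 1 h. Compounds were preincubated 5 min at room temperature before DOI (4 nM solution) was added. Kinetic fluorescence was read for 3 min.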

[10] = molecular target: 5-hydroxytryptamine receptor 2A (Homo sapiens) (UniProt P28223); experiment: 5-hydroxytryptamine receptor 2A (HTR2A) small molecule agonists, cell-based qHTS assay (AID 1963587); also: nearly all actives have a fitted effect of over 30% in size
How it was run: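 Kinetic calcium-flux fluorescence (2 min, 1 sec intervals) after compound addition in agonist mode. HTR2A-CHO cells were cultured 18 h, then dye-loaded 1 h at 37 C.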

[11] = molecular target: Muscarinic acetylcholine receptor M1 (Homo sapiens) (UniProt P11229); experiment: Cholinergic receptor muscarinic 1 (CHRM1) small molecule antagonists, cell-based qHTS assay (AID 1963588); also: nearly all actives have a fitted effect of over 40% in size
How it was run: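 Compounds were tested at 15 concentrations in three independent runs. Dye-loaded CHRM1-CHO cells were exposed 5 min at room temperature before stimulation by acetylcholine added at 50nM. Intracellular calcium was read kinetically on FDSS for 3 min.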

[12] = molecular target: Muscarinic acetylcholine receptor M1 (Homo sapiens) (UniProt P11229); experiment: Cholinergic receptor muscarinic 1 (CHRM1) small molecule agonists, cell-based qHTS assay (AID 1963589); also: nearly all actives have a fitted effect of over 35% in size
How it was run: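 Kinetic fluorescence (1 s intervals) of calcium-sensitive dye in human M1 CHO cells after compound addition; cells pre-incubated 18 h at 37 C/5% CO2 and dye-loaded 1 h.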

[13] = cAMP Responsive Elements (CRE) small molecule antagonists, cell-based qHTS assay (AID 1963591; active = well fitted inhibition curve with a large enough effect in the signal ratio in the repeat runs, not every such curve was filed as active; the % refers to the signal ratio)
How it was run: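 Reporter line CRE-bla HEK 293T in dialyzed-FBS DMEM; cells preincubated 18 h, treated 3 h with compound plus NKH477 (0.25 uM final); LiveBLAzer FRET, 2 h RT.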

[14] = molecular target: Beta-2 adrenergic receptor (Homo sapiens) (UniProt P07550); experiment: Adrenergic beta2 receptor (ADRB2) small molecule antagonists, cell-based qHTS assay (AID 1963592); also: series mostly up to about 92 µM; nearly all actives have a fitted effect of over 50% in size
How it was run: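 Assay format: CHO-ADRB2 cells, 18-20hr seeding at 37C/5% CO2, then compound plus 1nM isoproterenol agonist mix for 0.5hr RT. Homogeneous time-resolved fluorescence cAMP detection after 1hr, expressed as 665/615 nm ratio.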

[15] = molecular target: D(2) dopamine receptor (Homo sapiens) (UniProt P14416); experiment: Dopamine D2 receptor (DRD2) small molecule agonists, cell-based qHTS assay (AID 1963594); also: nearly all actives have a fitted effect of over 35% in size
How it was run: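 cAMP accumulation in DRD2-HEK293 cells measured by HTRF after 1 h detection; compounds added 10 min before NKH477 (200nM […]) forskolin-analogue stimulation, 30 min at room temperature, with Ro20-1724 present at 0.1 mM final.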

[16] = molecular target: D(2) dopamine receptor (Homo sapiens) (UniProt P14416); experiment: Dopamine D2 receptor (DRD2) small molecule antagonists, cell-based qHTS assay (AID 1963595; active = well fitted inhibition curve with a large enough effect in the signal ratio in the repeat runs, with a control signal flat; the % refers to the signal ratio)
How it was run: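 HEK293 cells stably expressing DRD2, preincubated with 0.1 mM Ro20-1724 and compounds 10 min, were stimulated with 200 nM NKH477 plus 12 nM quinpirole for 30 min at room temperature; cAMP measured by HTRF (665/620 nm).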

[17] = p53 small molecule agonists, cell-based qHTS assay (AID 1963582; active = well fitted activation curve with a large enough effect in the signal ratio in the repeat runs, not every such curve was filed as active; the % refers to the signal ratio)
How it was run: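 Measured: fluorescence from cleaved LiveBLAzer substrate. System: p53RE-bla cells, 16 h compound treatment at 37 C, 2 h substrate step at room temperature.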

[18] = cAMP Responsive Elements (CRE) small molecule agonists, cell-based qHTS assay (AID 1963590)
How it was run: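 Test agents in DMSO were incubated 3 h at 37 C/5% CO2 with CRE-bla HEK 293T cells seeded 18 h earlier; LiveBLAzer B/G FRET substrate was added and read after 2 h at room temperature.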

[19] = molecular target: Beta-2 adrenergic receptor (Homo sapiens) (UniProt P07550); experiment: Adrenergic beta2 receptor (ADRB2) small molecule agonists, cell-based qHTS assay (AID 1963593);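 also: CHO cells stably overexpressing human ADRB2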
How it was run: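 CHO cells stably over-expressing ADRB2 were plated overnight at 37C, then dosed with compounds plus a stimulation mix containing 100uM IBMX and 25uM Ro-20-1724 for 0.5hr at room temperature. cAMP was measured by HTRF competition, 1hr.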
% is scaled to controls: 0 for no effect and ±100 for the full control effect.

Chain of Beta-2 adrenergic receptor (Homo sapiens) (P07550 whole entry, looked up): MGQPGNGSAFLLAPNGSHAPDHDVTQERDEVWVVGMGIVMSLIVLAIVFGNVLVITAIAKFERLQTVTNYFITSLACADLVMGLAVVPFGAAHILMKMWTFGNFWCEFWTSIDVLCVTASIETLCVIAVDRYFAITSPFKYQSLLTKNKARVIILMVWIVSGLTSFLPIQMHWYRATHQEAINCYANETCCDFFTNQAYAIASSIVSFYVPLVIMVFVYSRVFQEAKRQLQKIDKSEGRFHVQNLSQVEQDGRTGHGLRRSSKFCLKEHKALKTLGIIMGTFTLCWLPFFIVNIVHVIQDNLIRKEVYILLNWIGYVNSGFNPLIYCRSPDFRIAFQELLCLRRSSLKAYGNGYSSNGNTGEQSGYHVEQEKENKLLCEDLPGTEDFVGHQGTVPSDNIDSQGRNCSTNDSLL
Chain of 5-hydroxytryptamine receptor 2A (Homo sapiens) (P28223 whole entry, looked up): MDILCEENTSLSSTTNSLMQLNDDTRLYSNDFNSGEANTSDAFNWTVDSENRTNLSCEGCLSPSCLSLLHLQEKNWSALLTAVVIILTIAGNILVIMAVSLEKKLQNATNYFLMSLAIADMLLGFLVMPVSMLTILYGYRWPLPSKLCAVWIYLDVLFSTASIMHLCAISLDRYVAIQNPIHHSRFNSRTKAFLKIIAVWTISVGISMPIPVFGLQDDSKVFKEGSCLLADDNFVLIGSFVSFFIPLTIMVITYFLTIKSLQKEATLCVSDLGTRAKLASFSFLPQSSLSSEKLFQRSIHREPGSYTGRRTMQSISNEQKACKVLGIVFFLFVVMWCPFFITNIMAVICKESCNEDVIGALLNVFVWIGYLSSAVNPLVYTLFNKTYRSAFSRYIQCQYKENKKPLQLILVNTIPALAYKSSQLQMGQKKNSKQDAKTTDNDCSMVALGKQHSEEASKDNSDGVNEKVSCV
Chain of Muscarinic acetylcholine receptor M1 (Homo sapiens) (P11229 whole entry, looked up): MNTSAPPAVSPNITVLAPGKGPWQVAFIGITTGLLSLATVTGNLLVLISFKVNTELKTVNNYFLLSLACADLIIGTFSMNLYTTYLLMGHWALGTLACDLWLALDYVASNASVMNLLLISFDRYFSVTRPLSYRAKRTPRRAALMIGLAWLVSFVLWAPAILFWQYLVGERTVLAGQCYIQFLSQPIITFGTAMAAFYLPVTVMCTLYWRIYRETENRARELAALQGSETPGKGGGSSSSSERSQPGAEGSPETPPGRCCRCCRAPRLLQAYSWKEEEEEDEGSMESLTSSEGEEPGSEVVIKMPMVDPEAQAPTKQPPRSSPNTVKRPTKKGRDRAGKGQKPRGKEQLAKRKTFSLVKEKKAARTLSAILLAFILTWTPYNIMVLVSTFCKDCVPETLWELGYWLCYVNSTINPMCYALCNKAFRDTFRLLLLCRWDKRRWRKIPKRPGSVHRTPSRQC
Chain of Gonadotropin-releasing hormone receptor (Homo sapiens) (P30968 whole entry, looked up): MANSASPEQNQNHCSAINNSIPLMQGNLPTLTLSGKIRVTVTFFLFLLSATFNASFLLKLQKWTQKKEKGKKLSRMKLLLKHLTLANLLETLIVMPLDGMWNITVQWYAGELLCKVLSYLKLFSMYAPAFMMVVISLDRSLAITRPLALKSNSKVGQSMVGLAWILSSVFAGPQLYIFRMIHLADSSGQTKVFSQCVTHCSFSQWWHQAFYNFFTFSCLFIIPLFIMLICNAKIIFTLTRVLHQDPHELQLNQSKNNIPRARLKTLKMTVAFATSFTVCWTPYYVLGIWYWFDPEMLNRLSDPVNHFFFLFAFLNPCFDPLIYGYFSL
Chain of KiSS-1 receptor (Homo sapiens) (Q969F8 whole entry, looked up): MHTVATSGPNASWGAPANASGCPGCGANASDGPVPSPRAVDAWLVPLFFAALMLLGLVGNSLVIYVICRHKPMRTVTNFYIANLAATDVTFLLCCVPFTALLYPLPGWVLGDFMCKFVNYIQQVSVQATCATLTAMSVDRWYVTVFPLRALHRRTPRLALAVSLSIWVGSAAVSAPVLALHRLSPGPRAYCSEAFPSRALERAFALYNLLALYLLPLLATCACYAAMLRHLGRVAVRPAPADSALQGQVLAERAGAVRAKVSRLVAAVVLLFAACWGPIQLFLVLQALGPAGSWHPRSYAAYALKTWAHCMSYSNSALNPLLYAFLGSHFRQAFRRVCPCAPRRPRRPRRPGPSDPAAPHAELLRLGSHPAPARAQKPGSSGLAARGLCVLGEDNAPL
Chain of D(2) dopamine receptor (Homo sapiens) (P14416 whole entry, looked up): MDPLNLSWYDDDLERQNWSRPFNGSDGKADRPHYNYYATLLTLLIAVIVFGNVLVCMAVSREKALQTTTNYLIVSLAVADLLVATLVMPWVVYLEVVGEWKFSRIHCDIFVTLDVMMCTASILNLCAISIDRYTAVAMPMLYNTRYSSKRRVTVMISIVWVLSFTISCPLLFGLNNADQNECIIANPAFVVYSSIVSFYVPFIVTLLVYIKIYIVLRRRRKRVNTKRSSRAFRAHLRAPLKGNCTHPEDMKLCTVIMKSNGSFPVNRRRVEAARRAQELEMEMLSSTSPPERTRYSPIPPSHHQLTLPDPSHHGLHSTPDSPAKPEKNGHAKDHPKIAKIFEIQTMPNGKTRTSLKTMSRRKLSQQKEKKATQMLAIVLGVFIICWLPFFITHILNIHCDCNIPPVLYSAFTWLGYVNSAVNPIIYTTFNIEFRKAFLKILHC

CC(C)(C)C1CCC(CC2=C(O)c3ccccc3C(=O)C2=O)CC1 (configuration not stated)
inactive: Potency [1] | Potency [2] | Potency [3] | Potency [4] | Potency [5] | Potency [6] | Potency [7] | Potency [8] | Potency [9] | Potency [10] | Potency [11] | Potency [12] | Potency [13] | Potency [14] | Potency [15] | Potency [16]

CC(C)(c1ccc(Oc2ccc(N)cc2)cc1)c1ccc(Oc2ccc(N)cc2)cc1
inactive: Potency [1] | Potency [2] | Potency [3] | Potency [4] | Potency [5] | Potency [7] | Potency [8] | Potency [17] | Potency [9] | Potency [10] | Potency [12] | Potency [18] | Potency [13] | Potency [14] | Potency [15] | Potency [16]

C[C@@H](O[C@H]1OCCN(Cc2n[nH]c(=O)[nH]2)[C@H]1c1ccc(F)cc1)c1cc(C(F)(F)F)cc(C(F)(F)F)c1
inactive: Potency [1] | Potency [2] | Potency [3] | Potency [4] | Potency [5] | Potency [6] | Potency [7] | Potency [17] | Potency [11] | Potency [12] | Potency [14] | Potency [15] | Potency [16]

CC1=C(/C=C/C(C)=C/C=C/C(C)=C/C=O)C(C)(C)CCC1
inactive: Potency [1] | Potency [2] | Potency [3] | Potency [4] | Potency [5] | Potency [9] | Potency [10] | Potency [11] | Potency [12] | Potency [14] | Potency [19] | Potency [15] | Potency [16]

Cc1c[nH]c(=O)[nH]c1=O
inactive: Potency [1] | Potency [2] | Potency [3] | Potency [4] | Potency [6] | Potency [7] | Potency [8] | Potency [17] | Potency [9] | Potency [10] | Potency [11] | Potency [12] | Potency [18] | Potency [13] | Potency [14] | Potency [19] | Potency [15] | Potency [16]

COc1cc2ncnc(Nc3cccc(Cl)c3)c2cc1OC
inactive: activity change [1] -1.73% [at 11.8 µM, active compounds read high] | activation [2] 1.01% [at 15.8 µM] | activation [3] -0.385% [at 11.8 µM] | activation [4] -11.3% [at 13.5 µM] | activation [5] -0.041% [at 13.6 µM] | activity change, negative = cytotoxicity [6] -15.6% [at 13.5 µM] | activity change, negative = cytotoxicity [7] -3.32% [at 13.5 µM] | activity change, negative = cytotoxicity [8] -12.1% [at 13.5 µM] | activation [17] -4.37% [at 13.5 µM] | activity, negative = inhibition [9] 2.95% [at 12.7 µM] | activation [10] -3.99% [at 15.9 µM] | activity, negative = inhibition [11] -4.44% [at 12.6 µM] | activation [12] -1.11% [at 15.8 µM] | activity change, negative = inhibition [14] -2.49% [at 19 µM] | activation [15] -4.16% [at 19 µM] | activity change, negative = inhibition [16] -0.58% [at 18.9 µM]
